Assay [1] can be described thus: Viability counterscreen for antagonist of constitutive androstane receptor (CAR) against the NCATS DSHEA and TCM libraries (AID 1794837).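 Further: compound exposure lasted 24 h before viability reading; 0% is about no effect.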 In outline:
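Viability was measured by CellTiter-Fluor fluorescence (405/540 nm, 1 hr) in HepG2-CYP2B6-hCAR cells. Cells were co-treated 24 hr with 48 uM CITCO (final), antagonist mode, and test substances.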

Assay [2] can be described thus: Viability counterscreen for agonist of constitutive androstane receptor (CAR) against the NCATS DSHEA and TCM libraries (AID 1794838). Further: 0% is about no effect. In outline:
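Cell viability, from CellTiter-Fluor fluorescence (405/540 nm), was scored after a 24 h, 37C exposure of HepG2 cells carrying CYP2B6 reporter and hCAR to test substances in presence of 0.75 uM PK11195.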

Assay [3] has as its target Nuclear receptor subfamily 1 group I member 3 (Homo sapiens) (UniProt Q14994). Nature of the assay: Primary qHTS for agonist of constitutive androstane receptor (CAR) against the NCATS DSHEA and TCM libraries (AID 1794839). Further: potency means the concentration at half of the fitted maximal effect.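 On activation: HepG2 cells expressing human CAR with a CYP2B6 reporter plus PK11195 antagonist; 0% is about no effect.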 In outline: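 Agonist mode in presence of hCAR antagonist PK11195 (0.75 µM final): test substances, 24 h, 37 °C, on HepG2-CYP2B6-hCAR cells. Same-well readouts: fluorescence viability, then ONE-Glo luminescence; CITCO as reference agonist.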

A short description of assay [4]: HepG2 viability counterscreen (readout 2: ATP content) against the NCATS DSHEA and TCM libraries (AID 1794840).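 Further: HepG2 cells exposed to substances for about 24 h; 0% is about no effect.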 In outline: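 Readout 1: cellular protease activity, GF-AFC substrate (25 uM final, 30 min, fluorescence 380/510 nm). Readout 2: ATP content by CellTiter-Glo luminescence after 30 min at RT. Both follow ~24 h exposure of HepG2 cells (1,000/well) to substances.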
(Counterscreens check selectivity or assay interference.)

The target of assay [5] is Cytochrome P450 3A4 (Homo sapiens) (UniProt P08684). Nature of the assay: qHTS for inhibitors of CYP3A4 against the NCATS DSHEA and TCM libraries (AID 1919971).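 Further: on the % scale 0 is the no-effect control and ±100 the full control effect; inhibition lowers luminescence from luciferin made by CYP3A4.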 In outline:
(§1)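 Isoform-specific enzyme and substrate levels; enzyme-free wells as background. Reaction: 1x NADPH regenerating system, 30-45 min, room temperature, shielded from light; luminescent detection reagent added, 30 min.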
(In general: In qHTS, concentration-response curves come from the screen itself.)

For assay [6], the target named is Cytochrome P450 2D6 (Homo sapiens) (UniProt P10635). Nature of the assay: qHTS for inhibitors of CYP2D6 against the NCATS DSHEA and TCM libraries (AID 1919972). Further: on the % scale 0 is the no-effect control and ±100 the full control effect. In outline:
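qHTS, concentration–response format with most substances from 19.5 nM. CYP2D6 + pro-luciferin substrate, 15 min with compound, then 1x NADPH regen, 30–45 min RT dark. Glo detection 30 min, luminescence. Quinidine control.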

Assay [7] deals with Cytochrome P450 2C9 (Homo sapiens) (UniProt P11712). The assay can be described thus: qHTS for inhibitors of CYP2C9 against the NCATS DSHEA and TCM libraries (AID 1919973).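 Further: luminogenic pro-luciferin CYP2C9 substrate turned into luciferin with NADPH regeneration; on the % scale 0 is the no-effect control and ±100 the full control effect.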 In outline:
as §1

In assay [8] the target is Cytochrome P450 2C19 (Homo sapiens) (UniProt P33261). Nature of the assay: qHTS for inhibitors of CYP2C19 against the NCATS DSHEA and TCM libraries (AID 1919974).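 Further: luminescence from luciferin released by CYP2C19 oxidation of a pro-luciferin substrate.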 Further: potency means the concentration at half of the fitted maximal effect. In outline: as §1
Assay [9] in a line: KB-3-1 P-gp reporter qHTS against the NCATS DSHEA and TCM libraries (AID 1919975). Further: 0% is about no effect. In outline: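 Cell viability by CellTiter-Glo luminescence following ~72 h compound exposure (concentration-response). Uses parental, non-P-gp-overexpressing KB-3-1 line, 500 cells/well in DMEM/10% FBS, attached ~4 h before dosing.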
Assay [10] addresses Cytochrome P450 1A2 (Homo sapiens) (UniProt P05177). Nature of the assay: qHTS for inhibitors of CYPIA2 against the NCATS DSHEA and TCM libraries (AID 1919976).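 Further: light from luciferin formed by CYP1A2 from a pro-luciferin substrate; on the % scale 0 is the no-effect control and ±100 the full control effect.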 In outline:
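Furafylline served as the plate control. Compounds met CYP1A2 and pro-luciferin substrate 15 min before NADPH regeneration solution (1x) was added; after 30-45 min at RT, P450-Glo reagent was added for 30 min and luminescence was measured.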

Assay [11] can be described thus: qHTS Counterscreen for compound interference against the NCATS DSHEA and TCM libraries (AID 1919978).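 Further: compounds preincubated with 1 µM D-luciferin or buffer before detection reagent; % of control where 0% means no effect.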 Conditions: firefly luciferase detection reagent interference, luminescence. In outline:
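With 1 uM D-luciferin or phosphate buffer only, compounds at final 19.5 nM–39.8 uM were incubated for 15 min at room temperature. Luciferase detection reagent was then added, and luminescence was measured after a further 30 min at room temperature.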

Assay [12] is described as follows: Dual reporter qHTS for agonist of Pregnane X Receptor (hPXR) against the NCATS DSHEA and TCM libraries: Fluorescence readout (AID 1920058). Further: 0% is about no effect. In outline:
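In this qHTS counter-read, reporter-bearing HepG2 cells in charcoal-stripped serum received substances for approximately 24 h before viability was assessed fluorometrically with CellTiter-Fluor.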

In assay [13] the target is Nuclear receptor subfamily 1 group I member 2 (Homo sapiens) (UniProt O75469). Nature of the assay: Dual reporter qHTS for agonist of Pregnane X Receptor (hPXR) against the NCATS DSHEA and TCM libraries: Luminescence readout (AID 1920059). Further: 0% is about no effect. In outline: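 Luminescent PXR reporter read (ONE-Glo) after a CellTiter-Fluor viability read, following 24 h, 37C treatment of HepG2 cells stably carrying hPXR-Luc.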

Assay [14] shares this target. The assay can be described thus: Dual reporter qHTS for antagonist of Pregnane X Receptor (hPXR) against the NCATS DSHEA and TCM libraries: Luminescence Readout (AID 1920060).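 Further: HepG2 cells carrying hPXR luciferase reporter stimulated with rifampicin at 2 µM; 0% is about no effect.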 In outline:
(§2)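 Antagonist mode: rifampicin 2 uM final co-added with compounds to hPXR-LucHepG2 cells for 24 h at 37C. Viability by CellTiter-Fluor, Ex/Em 405/540 nm, 1 h; reporter by ONE-Glo luminescence.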

A short description of assay [15]: Dual reporter qHTS for antagonist of Pregnane X Receptor (hPXR) against the NCATS DSHEA and TCM libraries: Fluorescence Readout (AID 1920061). Further: 0% is about no effect. In outline: as §2
For assay [16], the target named is Lysosomal acid glucosylceramidase (Homo sapiens) (UniProt P04062). Nature of the assay: Glucocerebrosidase-p2 (AID 348; in the data active means potency below about 10 µM; further: potency means the concentration at half of the fitted maximal effect). Conditions: purified GBA, blue fluorogenic substrate, 40 min. In outline:
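Normal human glucocerebrosidase (0.2 nM) with blue fluorogenic substrate (80 uM final) in citrate/phosphate pH 5.9 with 10mM sodium taurocholate, 0.01% tween-20; 40 min RT, NaOH/glycine stop; fluorescence Ex 365/Em 440; AC50 from a titration from 0.6 nM upwards.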

Assay [17] can be described thus: AP1 Signaling Pathway (AID 357; active means well fitted curve in either direction with a large enough effect, not every such curve was filed as active;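 further: ME-180 reporter cells stimulated with EGF at its EC50 level; on the % scale 0 is the no-effect control and ±100 the full control effect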). Conditions: ME-180 (cervical carcinoma) AP-1-bla reporter, EGF-induced, beta-lactamase ratio, 5 h; at 7.69 µM (top of the series) unless noted. In outline: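 Titration-series screen for positive or negative modulators of EC50 EGF-induced signaling in ME-180 cells carrying an AP-1-driven beta-lactamase reporter. After 5 hours at 37 degrees Celsius, CCF4 460nm/530nm emission ratio gave %Activity; AC50 values derived.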

In assay [18] the target is Glucocorticoid receptor (Homo sapiens) (UniProt P04150). Nature of the assay: GR-GFP Redistribution (AID 450;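 active means compounds whose dose series gives a full or clear partial fitted curve of increased nuclear translocation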; further: potency means the concentration at half of the fitted maximal effect). Conditions: U2OS GR-GFP nuclear translocation, laser cytometry, 2 h.
The target is the same in assay [19]. Nature of the assay: GR-EFC Redistribution (AID 451; calls by dose curve; further: potency means the concentration at half of the fitted maximal effect). Conditions: CHO-K1 GR-EFC translocation, beta-gal luminescence, 2 h. In outline:
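Translocation of GR-ED fusion to nuclear EA restores b-gal, read by luminescence after 1 h room-temperature detection. Engineered CHO-K1 biosensor cells, 1,000/well, exposed 2 h at 37 C to titrations up to 46 uM final.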

Assay [20] addresses Mitogen-activated protein kinase 10 (Mus musculus) (UniProt Q61831). Nature of the assay: JNK3 AlphaScreen Assay (AID 530; active means well fitted curve in either direction with a large enough effect, not every such curve was filed as active). In outline:
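Kinase buffer: 20 mM Tris-HCl pH 7.6, 10 mM MgCl2, 1 mM DTT, 0.1 mM Na3VO4, 0.01% Tween-20; ATP 10 uM. Substrate biotin-GST-cJun(1-79), enzyme from activated HepG2 lysates. Detection by Ser73 phospho-antibody AlphaScreen.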

In assay [21] the target is 3',5'-cyclic-AMP phosphodiesterase 4B (Homo sapiens) (UniProt Q07343). Nature of the assay: qHTS Assay for Inhibitors of PDE-IV (AID 607; active means well fitted activation curve with a large enough effect in the main read-out, with a control signal flat, not every such curve was filed as active; further: % of control where 0% means no effect). In outline:
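ACTOne HEK293 cells carry a modified cAMP-gated CNG channel and express endogenous PDE4; plated 1000 cells/well, compounds up to 22.9 uM final. Membrane-potential dye fluorescence (ex 535/em 590) was read; parental cells received 10 uM forskolin + 100 uM RO 20-1724.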

The target in assay [22] is Dual specificity protein kinase CLK4 (Homo sapiens) (UniProt Q9HAZ1). The assay can be described thus: qHTS Assay for Inhibitors of CDC-like Kinase 4 (ADP-FP Assay) (AID 1795).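 Further: recombinant human CLK4 phosphorylating RS repeat peptide at 1 µM ATP; on the % scale 0 is the no-effect control and ±100 the full control effect; nearly all actives have a fitted effect of over 60% in size.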 In outline: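 Kinase activity was measured as ADP production using Transcreener orange tracer (4 nM) and ADP antibody (1 ug/mL) fluorescence polarization, with ADP calculated from a calibration curve. The 1 h reaction contained 6.25 nM Clk4, 1 uM ATP and 100 uM RS peptide at pH 7.5 with Mg2+.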

For assay [23], the target named is Ubiquitin carboxyl-terminal hydrolase 1 (Homo sapiens) (UniProt O94782). Nature of the assay: Inhibitors of USP1/UAF1: Pilot qHTS (AID 504865).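 Further: rhodamine fluorescence freed from ubiquitin-rhodamine substrate followed over time; top concentration of the series differs between compounds; on the % scale 0 is the no-effect control and ±100 the full control effect; nearly all actives have a fitted effect of over 35% in size.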 In outline:
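Deubiquitinase activity followed as kinetic rhodamine fluorescence release from 150 nM Ub-Rho. 1 nM USP1/UAF1 with compound, after 15 min room-temperature preincubation, in HEPES pH 7.8 buffer containing TCEP, EDTA, BSA and Tween-20.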

Molecules are shown by their SMILES. Values without a mark were called inactive. Results filed as inconclusive are left out. Active and inactive are the calls of the source. Unless noted, the call rests on the fitted dose curve; in most records, active means well fitted curve in the direction sought with a large enough effect; inconclusive means small, poorly fitted or top-dose-only effect, or another doubt; inactive means no such curve, though single readings can be large; an effect the other way counts as inactive or inconclusive. Where only a bound is given, the exact number is not on record here.

Chain of Cytochrome P450 2D6 (Homo sapiens) (P10635 whole entry, looked up): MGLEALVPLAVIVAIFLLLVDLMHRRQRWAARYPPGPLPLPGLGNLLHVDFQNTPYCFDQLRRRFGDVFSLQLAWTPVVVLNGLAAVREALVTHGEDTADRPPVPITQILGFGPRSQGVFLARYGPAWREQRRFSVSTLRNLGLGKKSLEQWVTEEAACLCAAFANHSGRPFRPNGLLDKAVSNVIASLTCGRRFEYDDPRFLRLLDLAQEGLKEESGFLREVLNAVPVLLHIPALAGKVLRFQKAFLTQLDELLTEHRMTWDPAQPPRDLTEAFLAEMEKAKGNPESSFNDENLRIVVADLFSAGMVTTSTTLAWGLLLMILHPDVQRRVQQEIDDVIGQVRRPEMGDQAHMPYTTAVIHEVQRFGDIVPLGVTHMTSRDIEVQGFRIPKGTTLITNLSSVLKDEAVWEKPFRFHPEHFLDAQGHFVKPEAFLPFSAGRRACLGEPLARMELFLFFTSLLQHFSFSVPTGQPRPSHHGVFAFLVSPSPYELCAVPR
Chain of Cytochrome P450 2C19 (Homo sapiens) (P33261 whole entry, looked up): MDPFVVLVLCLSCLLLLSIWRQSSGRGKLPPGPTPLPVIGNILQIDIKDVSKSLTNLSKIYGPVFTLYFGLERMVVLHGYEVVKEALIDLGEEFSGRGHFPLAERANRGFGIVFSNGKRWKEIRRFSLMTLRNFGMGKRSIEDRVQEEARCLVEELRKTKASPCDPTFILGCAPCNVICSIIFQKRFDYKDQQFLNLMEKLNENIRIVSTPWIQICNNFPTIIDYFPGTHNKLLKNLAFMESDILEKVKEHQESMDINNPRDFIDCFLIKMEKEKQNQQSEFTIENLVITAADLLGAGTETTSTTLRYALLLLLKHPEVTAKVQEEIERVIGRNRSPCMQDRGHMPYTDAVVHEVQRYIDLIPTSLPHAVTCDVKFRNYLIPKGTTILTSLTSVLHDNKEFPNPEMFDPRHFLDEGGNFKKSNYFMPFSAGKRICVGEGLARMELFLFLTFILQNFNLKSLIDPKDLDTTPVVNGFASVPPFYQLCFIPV
Chain of Nuclear receptor subfamily 1 group I member 2 (Homo sapiens) (O75469 whole entry, looked up): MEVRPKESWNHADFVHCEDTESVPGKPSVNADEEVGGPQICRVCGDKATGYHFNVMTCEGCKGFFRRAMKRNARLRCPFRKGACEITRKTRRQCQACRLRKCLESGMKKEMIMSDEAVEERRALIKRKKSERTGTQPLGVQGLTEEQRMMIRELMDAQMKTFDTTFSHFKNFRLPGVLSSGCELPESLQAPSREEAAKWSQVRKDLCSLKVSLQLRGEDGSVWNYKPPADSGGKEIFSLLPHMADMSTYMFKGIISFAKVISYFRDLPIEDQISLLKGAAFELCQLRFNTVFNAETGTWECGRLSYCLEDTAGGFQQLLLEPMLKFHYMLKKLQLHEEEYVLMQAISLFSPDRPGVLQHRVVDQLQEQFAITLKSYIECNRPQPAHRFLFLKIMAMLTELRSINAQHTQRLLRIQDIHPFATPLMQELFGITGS
Chain of Glucocorticoid receptor (Homo sapiens) (P04150 whole entry, looked up): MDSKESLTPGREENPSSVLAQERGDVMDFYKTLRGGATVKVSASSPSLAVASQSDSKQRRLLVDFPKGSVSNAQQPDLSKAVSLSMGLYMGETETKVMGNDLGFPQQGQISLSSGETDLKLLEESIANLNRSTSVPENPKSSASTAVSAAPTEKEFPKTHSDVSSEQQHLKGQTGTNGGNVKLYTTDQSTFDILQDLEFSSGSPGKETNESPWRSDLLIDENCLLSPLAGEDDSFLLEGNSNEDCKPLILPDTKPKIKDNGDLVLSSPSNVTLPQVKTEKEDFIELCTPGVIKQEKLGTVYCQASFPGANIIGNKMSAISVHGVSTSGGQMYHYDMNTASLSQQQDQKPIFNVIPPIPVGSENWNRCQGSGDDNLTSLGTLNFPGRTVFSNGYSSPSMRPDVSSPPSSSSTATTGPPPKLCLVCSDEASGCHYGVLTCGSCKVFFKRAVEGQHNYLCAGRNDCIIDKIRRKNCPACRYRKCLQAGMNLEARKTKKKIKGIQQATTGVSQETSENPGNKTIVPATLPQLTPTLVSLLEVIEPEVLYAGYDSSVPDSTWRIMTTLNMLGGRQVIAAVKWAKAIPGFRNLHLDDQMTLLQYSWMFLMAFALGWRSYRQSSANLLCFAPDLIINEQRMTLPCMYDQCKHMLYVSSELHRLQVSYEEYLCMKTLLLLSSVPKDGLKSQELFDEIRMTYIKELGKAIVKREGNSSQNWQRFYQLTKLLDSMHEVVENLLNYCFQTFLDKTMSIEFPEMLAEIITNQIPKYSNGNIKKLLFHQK
Chain of Cytochrome P450 3A4 (Homo sapiens) (P08684 whole entry, looked up, canonical isoform): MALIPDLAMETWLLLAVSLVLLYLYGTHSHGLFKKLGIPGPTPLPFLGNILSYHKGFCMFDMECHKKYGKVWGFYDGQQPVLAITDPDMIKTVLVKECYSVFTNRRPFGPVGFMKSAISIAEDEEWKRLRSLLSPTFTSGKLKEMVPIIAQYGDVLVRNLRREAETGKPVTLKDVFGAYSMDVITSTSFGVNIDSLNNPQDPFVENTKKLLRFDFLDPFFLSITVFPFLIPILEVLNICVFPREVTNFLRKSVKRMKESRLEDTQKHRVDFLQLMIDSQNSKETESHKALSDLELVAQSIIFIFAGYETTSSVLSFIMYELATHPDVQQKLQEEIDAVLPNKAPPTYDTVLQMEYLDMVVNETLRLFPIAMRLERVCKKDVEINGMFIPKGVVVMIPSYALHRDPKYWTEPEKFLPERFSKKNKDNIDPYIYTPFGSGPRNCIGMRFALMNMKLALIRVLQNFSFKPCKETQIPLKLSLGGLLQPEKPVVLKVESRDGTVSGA
Chain of Cytochrome P450 1A2 (Homo sapiens) (P05177 whole entry, looked up): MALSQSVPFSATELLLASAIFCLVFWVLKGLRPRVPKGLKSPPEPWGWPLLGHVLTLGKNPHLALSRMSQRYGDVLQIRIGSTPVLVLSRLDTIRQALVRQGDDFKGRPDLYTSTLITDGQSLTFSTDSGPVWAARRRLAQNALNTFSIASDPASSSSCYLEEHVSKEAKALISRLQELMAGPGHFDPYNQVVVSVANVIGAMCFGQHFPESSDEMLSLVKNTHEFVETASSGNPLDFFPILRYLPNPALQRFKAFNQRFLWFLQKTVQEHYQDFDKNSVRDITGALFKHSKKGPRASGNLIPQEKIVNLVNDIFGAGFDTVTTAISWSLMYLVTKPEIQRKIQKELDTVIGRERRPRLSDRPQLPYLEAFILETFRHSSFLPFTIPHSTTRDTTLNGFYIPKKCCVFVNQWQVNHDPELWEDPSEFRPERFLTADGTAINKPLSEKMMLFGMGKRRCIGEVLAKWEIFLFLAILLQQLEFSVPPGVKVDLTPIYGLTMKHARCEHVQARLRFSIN
Chain of Cytochrome P450 2C9 (Homo sapiens) (P11712 whole entry, looked up): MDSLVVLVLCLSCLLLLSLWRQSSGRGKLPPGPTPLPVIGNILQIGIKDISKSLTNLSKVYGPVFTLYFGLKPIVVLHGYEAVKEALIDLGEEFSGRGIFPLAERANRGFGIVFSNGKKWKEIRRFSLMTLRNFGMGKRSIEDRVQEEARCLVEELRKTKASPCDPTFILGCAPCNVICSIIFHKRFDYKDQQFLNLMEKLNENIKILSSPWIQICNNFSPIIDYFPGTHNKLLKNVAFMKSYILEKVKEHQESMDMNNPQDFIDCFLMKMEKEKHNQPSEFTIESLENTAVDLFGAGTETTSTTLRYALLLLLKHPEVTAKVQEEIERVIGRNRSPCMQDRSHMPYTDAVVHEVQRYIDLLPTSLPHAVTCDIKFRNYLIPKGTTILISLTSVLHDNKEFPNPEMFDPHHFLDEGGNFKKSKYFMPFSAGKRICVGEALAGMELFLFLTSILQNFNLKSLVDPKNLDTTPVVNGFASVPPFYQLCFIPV
Chain of Nuclear receptor subfamily 1 group I member 3 (Homo sapiens) (Q14994 whole entry, looked up): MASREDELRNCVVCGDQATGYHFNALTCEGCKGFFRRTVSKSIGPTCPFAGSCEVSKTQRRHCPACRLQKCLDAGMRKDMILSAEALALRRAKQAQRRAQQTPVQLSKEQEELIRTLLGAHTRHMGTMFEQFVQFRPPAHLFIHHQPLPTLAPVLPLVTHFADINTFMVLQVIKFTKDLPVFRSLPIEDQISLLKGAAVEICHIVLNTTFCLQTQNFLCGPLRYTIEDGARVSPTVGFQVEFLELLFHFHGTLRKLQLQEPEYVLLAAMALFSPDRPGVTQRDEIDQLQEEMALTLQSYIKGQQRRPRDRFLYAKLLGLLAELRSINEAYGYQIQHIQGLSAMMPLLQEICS
Chain of Ubiquitin carboxyl-terminal hydrolase 1 (Homo sapiens) (O94782 whole entry, looked up): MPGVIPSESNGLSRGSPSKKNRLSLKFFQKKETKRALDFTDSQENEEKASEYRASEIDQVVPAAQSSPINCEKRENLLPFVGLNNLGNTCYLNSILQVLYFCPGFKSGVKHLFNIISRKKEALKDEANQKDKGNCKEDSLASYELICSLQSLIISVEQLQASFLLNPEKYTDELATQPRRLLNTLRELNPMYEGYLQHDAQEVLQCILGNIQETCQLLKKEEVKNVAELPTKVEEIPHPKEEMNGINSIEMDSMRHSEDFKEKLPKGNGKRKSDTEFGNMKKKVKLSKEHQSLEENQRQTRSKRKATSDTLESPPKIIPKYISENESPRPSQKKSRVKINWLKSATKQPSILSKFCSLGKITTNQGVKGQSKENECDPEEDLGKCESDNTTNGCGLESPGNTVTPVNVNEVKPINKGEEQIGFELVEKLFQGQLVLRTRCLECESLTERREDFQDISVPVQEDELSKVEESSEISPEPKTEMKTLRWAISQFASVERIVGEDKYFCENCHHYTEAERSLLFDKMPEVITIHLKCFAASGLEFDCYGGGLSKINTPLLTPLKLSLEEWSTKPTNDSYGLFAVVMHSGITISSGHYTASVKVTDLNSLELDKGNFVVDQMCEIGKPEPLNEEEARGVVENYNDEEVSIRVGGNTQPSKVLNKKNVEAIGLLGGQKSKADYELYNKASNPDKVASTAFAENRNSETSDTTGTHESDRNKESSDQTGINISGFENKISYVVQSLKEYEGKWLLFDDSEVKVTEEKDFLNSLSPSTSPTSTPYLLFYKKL

As for `CC[C@H](CC[C@@H](C)[C@H]1CCC2C3CCC4C[C@@H](O)CC[C@]4(C)C3CC[C@@]21C)C(C)C` (stereo not given in full), the molecule was classed as inactive in [1], in assay [2], in assay [4], in assay [9], in [12] and in assay [14]. Moreover, the result in [15] was inactive. Besides, the Potency result in assay [3], in assay [5], in assay [6], in [7], in assay [8] and in assay [10] was “inactive” in each case. Moreover, the Potency result in assay [13] was “inactive”. Moreover, the max response in assay [11] is -1.23%.

As for `CC(C)=CCC[C@](C)(O[C@@H]1O[C@H](CO)[C@@H](O)[C@H](O)[C@H]1O)[C@H]1CC[C@]2(C)[C@@H]1[C@H](O)C[C@@H]1[C@@]3(C)CC[C@H](O)C(C)(C)[C@@H]3[C@@H](O[C@@H]3O[C@H](CO)[C@@H](O)[C@H](O)[C@H]3O)C[C@]12C`, the molecule was classed as inactive in assay [1], in [2], in assay [4], in [9], in assay [14] and in assay [15]. In addition, the Potency entry in assay [5], in assay [6], in assay [7], in [8], in assay [10] and in assay [13] was “inactive” each time. Further, the max response in assay [11] was 2.82%.

`CCCCCCCCC[C@@H](O)CC(=O)CCc1ccc(O)c(OC)c1`: the call in assay [1], in [2], in [4], in [9], in assay [14] and in [15] was inactive. The Potency in assay [3] is 12.6 µM (active); in assay [8], 6.31 µM (active). Besides, the Potency entry in assay [6] was “inactive”.

For `COc1ccc2[nH]cc(CCNc3nc(-c4c(C)noc4C)nc4ccccc34)c2c1`, the figures for the Potency in [16], in assay [18] and in [19] were above 2.29 µM, above 46 µM and above 46 µM, respectively. Further, the activity change, negative = inhibition in assay [17] is -24.6%. For the same molecule, the Potency result in assay [20], in assay [21], in assay [22] and in assay [23] was “inactive” each time.

Values taken from PubChem BioAssay (NCATS).
